# Assay results from paper PMC5540273 (PLoS ONE, 2017).
# System: GAK
# 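Also: kd values determined as follow-up on hits from a single-replicate KINOMEscan panel screen.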
row,SMILES,Kd [µM]
1,c1ccc(-c2ccnc3[nH]ccc23)cc1 [SB-693578],3.7
2,COc1cc2ncnc(Nc3cccc(Br)c3)c2cc1OC.Cl [GI230329],0.029
3,COc1cccc(C2=C(Nc3cc(Cl)c(O)c(Cl)c3)C(=O)NC2=O)c1 [SB-390767],> 10

# System: GSK3A
row,SMILES,Kd [µM]
1,O=c1cc(N2CCOCC2)nc2n(Cc3ccccc3F)ccn12 [GSK2297428],> 10
2,COc1ccc(CSc2nnc(-c3ccc4ncsc4c3)o2)cc1C(F)(F)F,0.079
3,O=C(Nc1n[nH]c2nc(-c3ccco3)c(Br)cc12)C1CCN(Cc2ccccc2)C1.O=C(O)[C@H](O)[C@@H](O)C(=O)O (stereo not drawn) [SB-742034],0.13
4,COc1ccc(CSc2nnc(-c3ccc4nccn4c3)o2)cc1C(F)(F)F,0.25
5,O=C(Nc1n[nH]c2nc(-c3cccs3)c(Br)cc12)C1CCCC1 [SB-743341],0.062
6,O=C(Nc1n[nH]c2nc(-c3cccs3)c(Br)cc12)C1CC1 [SB-735297],0.091

# System: GSK3B
row,SMILES,Kd [µM]
1,COc1ccc(CSc2nnc(-c3ccc4ncsc4c3)o2)cc1C(F)(F)F,0.039
2,COc1ccc(CSc2nnc(-c3ccc4nccn4c3)o2)cc1C(F)(F)F,0.022
3,O=C(Nc1n[nH]c2nc(-c3cccs3)c(Br)cc12)C1CCCC1 [SB-743341],0.12
